Assay outcomes from PubChem BioAssay.
The sample as a whole holds a higher share of hits than the screen did.
IL-1B inflam inh – qHTS for Inhibitors of Inflammasome Signaling: IL-1-beta AlphaLISA Primary Screen. activity change, % at 57.5 µM. THP-1 LPS/ATP IL-1B secretion, AlphaLISA, 16 h; hits give low values. 360,000 compounds, 4.7% hits; in the data active = activity change below about -50%; inconclusive = mostly about -30% to -49%
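THP-1 cells pretreated 1 hr with compounds (up to 57.5 uM final), then stimulated with LPS (250 ng/mL final) plus ATP (1.25 mM final); secreted IL-1B measured by AlphaLISA after 16 hr, decreased signal indicating inhibition.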
HT1080 IDH1KD tx – qHTS for induction of synthetic lethality in tumor cells producing 2HG: qHTS for the HT-1080-IDH1KD cell line; Potency, µM (series often up to 46.1 µM), for inactives: at the top dose activity, negative = toxicity, usual class: cytotoxic; HT-1080 IDH1 knockdown viability, ATP luminescence, 48 h; 360,000 compounds, 2% hits;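 note: potency is the fitted concentration of half-maximal effect; 0% = DMSO wells and -100% = cell-free medium wells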
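In this qHTS, HT-1080 cells depleted of IDH1 are exposed for 48 h at 37 °C to compound titrations. Toxicity is scored from CellTiter-Glo luminescence, with DMSO as full viability and medium alone as none.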
HT1080NT lethal – qHTS for induction of synthetic lethality in tumor cells producing 2HG: qHTS for the HT-1080-NT fibrosarcoma cell line | HT-1080-NT fibrosarcoma viability, CellTiter-Glo ATP luminescence, 48 h | Potency, µM (doses to about 46.1 µM), for the others: at the highest dose activity, negative = less viability, hits mostly cytotoxic | 360,000 compounds, 1.6% hits | AID 686970, 2013;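 note: NT is the 2HG producing partner of a matched IDH1 knockdown line; potency is the fitted concentration of half-maximal effect; 0% = DMSO-treated cells and -100% = media-only wells without cells; nearly all actives have a fitted effect of over 55% in size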
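Viability of the 2HG-overproducing fibrosarcoma line after 48 hours of compound exposure at 37 degrees C was determined by luminescence with CellTiter-Glo, and concentration-effect curves were then fitted and categorized.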
12-LOX inh – Primary qHTS assay for inhibitors of human arachidonate 12S-lipoxygenase (ALOX12): Round 2; Polyunsaturated fatty acid lipoxygenase ALOX12 (Homo sapiens), P18054; purified 12hLO, xylenol orange hydroperoxide absorbance; Potency, µM (titrated, usually from 108 µM), for the others: at the highest dose activity change, negative = inhibition, actives largely listed as inhibitors; 580,000 compounds, 1.1% hits; AID 1671190, 2021; note: potency is the fitted concentration of half-maximal effect
Target sequence (P18054 whole entry, looked up): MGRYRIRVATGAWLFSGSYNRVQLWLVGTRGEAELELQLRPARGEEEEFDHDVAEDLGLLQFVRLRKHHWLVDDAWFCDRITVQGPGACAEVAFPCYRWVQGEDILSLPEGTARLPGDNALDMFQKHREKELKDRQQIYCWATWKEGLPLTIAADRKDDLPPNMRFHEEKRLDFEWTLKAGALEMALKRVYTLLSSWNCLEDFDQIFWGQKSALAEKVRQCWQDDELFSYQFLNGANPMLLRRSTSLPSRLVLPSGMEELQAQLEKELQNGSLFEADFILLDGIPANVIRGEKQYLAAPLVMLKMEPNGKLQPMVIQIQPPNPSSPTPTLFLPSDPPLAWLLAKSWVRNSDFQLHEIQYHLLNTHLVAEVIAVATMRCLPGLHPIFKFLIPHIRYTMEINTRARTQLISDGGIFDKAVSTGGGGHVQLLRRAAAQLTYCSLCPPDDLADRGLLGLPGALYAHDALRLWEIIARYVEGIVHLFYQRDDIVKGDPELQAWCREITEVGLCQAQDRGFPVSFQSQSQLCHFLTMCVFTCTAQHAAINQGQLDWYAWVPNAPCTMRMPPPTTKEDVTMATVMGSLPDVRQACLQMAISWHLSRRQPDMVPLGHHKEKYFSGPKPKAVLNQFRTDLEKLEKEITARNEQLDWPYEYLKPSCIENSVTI
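Purified human 12hLO at 150 nM in 25 mM Hepes, 0.01% Triton X-100, pH 7.0, preincubated 15 min at room temperature with compound. Reaction started with 40 uM arachidonic acid, 30 min at room temperature. Hydroperoxide measured by Fe-xylenol orange, 573/405 nm absorbance ratio.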
TDP1 cell noCPT – qHTS for Inhibitors of human tyrosyl-DNA phosphodiesterase 1 (TDP1): qHTS in cells in absence of CPT | DT40 Tdp1-/- hTDP1 cells, no CPT, ATP luminescence, 48 h | Potency, µM (top dose mostly 46.2 µM), without a hit: at the top dose activity change, negative = growth inhibition, usual class: inhibitors | 420,000 compounds, 15% hits; note: potency is the fitted concentration of half-maximal effect; nearly all actives have a fitted effect of over 55% in size
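No-CPT arm: Tdp1-/-;hTDP1 DT40 cells (400/well) plus compounds, incubated ≥48 hr at 37 °C. Readout CellTiter-Glo luminescence.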
TDP1 cell CPT – qHTS for Inhibitors of human tyrosyl-DNA phosphodiesterase 1 (TDP1): qHTS in cells in presence of CPT; chicken DT40 Tdp1-/-;hTDP1 cells + 20 nM CPT, ATP luminescence, 48 h; Potency, µM (series often up to 46.2 µM), inactives show at the top dose activity change, negative = growth inhibition, most hits filed as inhibitors; 420,000 compounds, 12% hits; AID 686979, 2013; note: potency is the fitted concentration of half-maximal effect; nearly all actives have a fitted effect of over 55% in size
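Chicken DT40 Tdp1-/- cells stably complemented with human TDP1 were seeded at 400 cells/well in medium containing 20 nM camptothecin, exposed to pin-transferred compounds, and grown at 37 °C for at least 48 hr. Viability was read as ATP luminescence.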
Active calls of the source: *; [ ] = dose if it differs, or a comment. Unless noted, calls come from the whole dose curve; as a rule, active = well fitted curve in the direction sought with a large enough effect; inconclusive = small, poorly fitted or top-dose-only effect, or another doubt; inactive = no such curve, though single readings can be large; an effect the other way counts as inactive or inconclusive. Unless noted, % is set by controls: 0 for no effect and ±100 for the full control effect.

For CC(=O)c1cccc(NS(=O)(=O)c2ccc(N/C=C\C(=O)c3ccc(F)cc3)cc2)c1 the results were IL-1B inflam inh inconclusive, HT1080 IDH1KD tx -24%, HT1080NT lethal -26%, 12-LOX inh -6%, TDP1 cell noCPT 10µM* and TDP1 cell CPT 13µM*.
Screening O=C(NCc1ccccc1Cl)C(=O)NCC(c1cccs1)S(=O)(=O)c1cccs1 (stereo unspecified) returned 12-LOX inh -19%, TDP1 cell noCPT 18µM* and TDP1 cell CPT inconclusive.
`CC1C=CC(C)N1c1ncnc2c1CN(C1CCNC1)C(=O)CN2C` (stereo unspecified) gave 12-LOX inh 7%[6.33 µM].
Screening COc1ccc(CCNC(=O)C2CCN(Cc3nc(-c4ccccc4C)oc3C)CC2)cc1OC returned IL-1B inflam inh -29, HT1080 IDH1KD tx inconclusive, HT1080NT lethal inconclusive, 12-LOX inh 0%, TDP1 cell noCPT 16µM* and TDP1 cell CPT 23µM*.
Screening CC(C)c1ccc(NC(=O)c2ccc[n+]([O-])c2)cc1 returned 12-LOX inh 36%.
`CC(C)Oc1ccc(CN2CCC2(C)C(=O)Nc2ccc3c(c2)OCO3)cc1` (stereo unspecified) gave IL-1B inflam inh -13, HT1080 IDH1KD tx -19%, HT1080NT lethal -20%, 12-LOX inh 11%, TDP1 cell noCPT inconclusive and TDP1 cell CPT 16µM*.
O=C(NCc1ccccc1)c1onc(CSc2ccccc2)c1C(=O)NCc1ccccc1 was read as IL-1B inflam inh -16, HT1080 IDH1KD tx 5%, HT1080NT lethal 2%, 12-LOX inh inconclusive, TDP1 cell noCPT inconclusive and TDP1 cell CPT 16µM*.
`CSc1nc2ccccc2c(=O)n1CC(=O)c1ccccc1C` gave 12-LOX inh 3%.
Cc1cccnc1C(C)n1cc(-c2ccccc2-c2ccco2)nn1 (stereo unspecified) was read as 12-LOX inh 23%.
Screening CCSc1oc(-c2ccco2)nc1S(=O)(=O)c1ccc(C)cc1 returned IL-1B inflam inh -12, HT1080 IDH1KD tx -15%, HT1080NT lethal -10%, 12-LOX inh inconclusive, TDP1 cell noCPT inconclusive and TDP1 cell CPT -14%.
Screening COc1cc(-c2noc(C)c2-c2ccc(N(C)C)nc2)cc(OC)c1OC returned IL-1B inflam inh 81, HT1080 IDH1KD tx 0.18µM*, HT1080NT lethal 0.0058µM*, 12-LOX inh 14%, TDP1 cell noCPT 0.037µM* and TDP1 cell CPT 0.13µM*.
COc1ccc(NC(=O)C2CCN(S(=O)(=O)c3ccc4c(c3)NC(=O)C(C)S4)CC2)cc1 (stereo unspecified) was read as IL-1B inflam inh 44, HT1080 IDH1KD tx inconclusive, HT1080NT lethal inconclusive, 12-LOX inh 0%, TDP1 cell noCPT inconclusive and TDP1 cell CPT inconclusive.
`O=C(CSc1nc2nc(-c3cccs3)cc(C(F)(F)F)c2c(=O)[nH]1)C(F)(F)F` gave IL-1B inflam inh 7, HT1080 IDH1KD tx inconclusive, HT1080NT lethal inconclusive, 12-LOX inh 24%, TDP1 cell noCPT inconclusive and TDP1 cell CPT 13µM*.
